37 molecules from PubChem BioAssay (EPA / NIEHS) can be followed below.

The source made the active and inactive calls. How the source made its calls: active means hit-call score of the fitted dose curve at least 0.9, where 1 is the maximum; inactive means score below 0.9.

Read-out in the assay: UDP glucuronosyltransferase (UGT1A6), UGT1A6 (gene 54578)
The assay can be described thus: LTEA_HepaRG_UGT1A6: Life Technologies and Expression Analysis (LTEA) Assay for UDP glucuronosyltransferase (UGT1A6) using HepaRG (AID 2283539). Conditions: mRNA level, 48 h; actives raise or lower the signal. Put shortly:
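Measures mRNA change in HepaRG hepatic cells exposed 48 h to chemicals (eight-point, maximum 100 uM, 0.5% DMSO vehicle) in serum-free induction medium. Expression normalized to endogenous controls; DMSO served as negative control and baseline.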
The AC50 is the concentration at which the activity in the assay is half-maximal. With `O=C(NO)C1(NS(=O)(=O)c2ccc(Oc3ccc(F)cc3)cc2)CCOCC1`, the half-maximal activity concentration (AC50) was 77.7 µM (active). Turning to `OCCNCCO`, the result was inactive. For `CC(C)CC(C)O` (configuration not stated), the molecule was called inactive.

Turning to `Cc1ncc([C@@H](CCCCCCc2ccc3c(n2)NCCC3)CC(=O)O)cn1`, the call was inactive. With `CCCCOC(=O)c1ccccc1`, the molecule was called inactive. As for `CC(C)CCCCCCOC(=O)C1CCCCC1C(=O)OCCCCCCC(C)C` (configuration not stated), the outcome was inactive.

In the case of `O=C(O)[C@H](O)[C@@H](O)C(=O)O`, the molecule was called inactive. Consider `CCCCN1C(=O)[C@@H]([C@H](O)C2CCCCC2)NC(=O)C12CCN(Cc1ccc(Oc3ccc(C(=O)O)cc3)cc1)CC2`, for which the AC50 was 10 µM (active). On to `Cc1nccn1-c1ccc(Sc2cccc(C3(C(N)=O)CCOCC3)c2)cc1`, for which the AC50 was 19.1 µM (active).

On to `C=CN1CCCC1=O`, for which the result was inactive. With `C[C@@H](Oc1ccc(CNC(=O)c2cccnc2Oc2ccc3c(c2)OCO3)c(F)c1)C(=O)O`, the result was inactive. Take `CCCc1ccccc1`: the outcome was inactive. Still for that read-out and setting: the same measure for `O=C(O)c1cccc(C(=O)O)c1`: “inactive”; for `CC(=O)c1ccccc1`: “inactive”. Turning to `CCCCCCOC(=O)CC(CC(=O)OCCCCCC)(OC(=O)CCC)C(=O)OCCCCCC`, the result was inactive.

Take `CCc1ccc(O)c(C(C)(C)C)c1`: the call was inactive. The same measure, in the same setting: then `O=c1[nH]cnc2c1ncn2[C@H]1CC[C@@H](CO)O1`, with “inactive”. With `COS(C)(=O)=O`, the result was inactive. `CCCCCCCC1CCC(=O)O1` (configuration not stated): the molecule was called inactive. For `NC(=O)N1c2ccccc2C=Cc2ccccc21`, the outcome was inactive. On the same count and under the same terms, then `c1ccc2cc3ccccc3cc2c1`, with “inactive”; and `OC(CCl)CCl`, with “inactive”; and `c1ccc2ncccc2c1`, with “inactive”. On to `CCCOc1ccc(S(=O)(=O)N2CCN(CC)CC2)cc1-c1nc2c(CC)n(Cc3ccccn3)nc2c(=O)[nH]1`, for which the molecule was called inactive. As for `OC(Cn1cncn1)(Cn1cncn1)c1ccc(F)cc1F`, the result was inactive. On the same count and under the same terms, then `O=C1CN(N=Cc2ccc([N+](=O)[O-])o2)C(=O)N1`, with “inactive”. For the molecule `Cc1nc(-c2ccccn2)ncc1C(=O)Nn1cc(C)c2cc(F)ccc21`, the AC50 is 78.5 µM (active).

On to `COc1cc(C(C)C)c2c(c1)S(=O)(=O)N(COc1cc(=O)n3cccc(OCCN4CCCCC4)c3n1)C2=O`, for which the AC50 is 19.9 µM (active). Take `OCC(CO)(CO)CO`: the result was inactive.

With `CCCCC(CC)C(=O)OCCOCCOCCOC(=O)C(CC)CCCC` (configuration not stated), the outcome was inactive. As for `COc1cc2c(c(OC)c1OC)-c1ccc(OC)c(=O)cc1[C@@H](NC(C)=O)CC2`, the half-maximal activity concentration (AC50) was 0.237 µM (active). For `CCOc1ccc2[nH]cc(C(=O)NCc3ccccc3)c(=O)c2n1`, the result was inactive.

For the molecule `COCc1nnc(-c2ccc[n+]([O-])c2)n1-c1c(Cl)c(Cl)cc2[nH]c(=O)c(=O)[nH]c12`, the call was inactive. Regarding `NNC(=O)c1ccncc1`, the molecule was called inactive. As to `OCc1ccccc1`, the molecule was called inactive. Regarding `NC(=O)N(O)[C@@H]1COc2cc(OCc3ccccc3)ccc21`, the molecule was called inactive. For the molecule `O=S(=O)(O)c1ccc(N=Nc2c(O)ccc3cc(S(=O)(=O)O)ccc23)cc1`, the molecule was called inactive.
